Numbering of substitutions follows the chain as printed.

Results on 12 sequences are retold here after publication PMC11006913.

Common to all, as to assay: PBM; 200 nM protein, PBS
Common to all, as to details: dsDNA, one strand shown

For assay [1], the target named is HOXB9 (Homo sapiens, UniProt P17482 171-250, T197M).
The target in assay [2] is T1, VENTX (Homo sapiens, UniProt O95231 78-163).
T1 sequence: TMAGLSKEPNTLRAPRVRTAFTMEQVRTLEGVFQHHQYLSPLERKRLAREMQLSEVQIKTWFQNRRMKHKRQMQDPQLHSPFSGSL

The target in assay [3] is T2, PAX4 (Homo sapiens, UniProt O43316 9-242, R200K).
T2 sequence: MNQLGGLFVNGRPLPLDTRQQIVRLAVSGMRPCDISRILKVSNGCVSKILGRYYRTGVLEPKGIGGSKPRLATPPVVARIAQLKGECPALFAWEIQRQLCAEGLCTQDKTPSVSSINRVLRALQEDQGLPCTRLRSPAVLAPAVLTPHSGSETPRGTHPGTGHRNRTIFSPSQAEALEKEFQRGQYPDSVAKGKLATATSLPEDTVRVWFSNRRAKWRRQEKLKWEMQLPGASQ

For assay [4], the target named is T3, VENTX (Homo sapiens, UniProt O95231 78-163, Y115F).
T3 sequence: T1 sequence with Y38F

In assay [5] the target is T4, PAX4 (Homo sapiens, UniProt O43316 9-242).
T4 sequence: T2 sequence with K192R

Assay [6] has as its target T5, PAX4 (Homo sapiens, UniProt O43316 9-242, R200Q).
T5 sequence: T2 sequence with K192Q

In assay [7] the target is T6, PAX4 (Homo sapiens, UniProt O43316 9-242, F177V).
T6 sequence: T2 sequence with F169V, K192R

Assay [8] deals with HOXC10 (Homo sapiens, UniProt Q9NYD6 254-340, K271E).
HOXC10, sequence (Q9NYD6 254-340 K271E): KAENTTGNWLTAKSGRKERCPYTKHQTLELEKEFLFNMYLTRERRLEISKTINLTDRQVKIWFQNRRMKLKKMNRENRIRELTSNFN
Assay [9] deals with T7, PAX4 (Homo sapiens, UniProt O43316 9-242, F177Y).
T7 sequence: T2 sequence with F169Y, K192R

Assay [10] deals with VAX1 (Homo sapiens, UniProt Q5SQQ9 86-172).
VAX1, sequence (Q5SQQ9 86-172): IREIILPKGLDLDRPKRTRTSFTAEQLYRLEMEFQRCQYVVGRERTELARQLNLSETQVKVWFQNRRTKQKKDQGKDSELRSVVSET
The target of assay [11] is HOXB9 (Homo sapiens, UniProt P17482 171-250, R186Q).
HOXB9 (Homo sapiens, UniProt P17482 171-250, R186Q), sequence (P17482 171-250 R186Q): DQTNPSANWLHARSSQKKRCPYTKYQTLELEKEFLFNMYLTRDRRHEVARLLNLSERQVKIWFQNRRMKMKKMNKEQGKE
Assay [12] addresses HOXC9 (Homo sapiens, UniProt P31274 178-260, R222W).
Assay [13] has as its target T8, PAX4 (Homo sapiens, UniProt O43316 9-242, R227W).
T8 sequence: T2 sequence with K192R, R219W

The target of assay [14] is HOXA2 (Homo sapiens, UniProt O43364 129-215, Y150S).
HOXA2 (Homo sapiens, UniProt O43364 129-215, Y150S), sequence (O43364 129-215 Y150S): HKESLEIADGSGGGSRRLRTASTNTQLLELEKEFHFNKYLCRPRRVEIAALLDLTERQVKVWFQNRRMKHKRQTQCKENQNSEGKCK
Assay [15] concerns the target HOXA2 (Homo sapiens, UniProt O43364 129-215).
For assay [16], the target named is HOXC9 (Homo sapiens, UniProt P31274 178-260, K195R).
HOXC9 (Homo sapiens, UniProt P31274 178-260, K195R), sequence (P31274 178-260 K195R): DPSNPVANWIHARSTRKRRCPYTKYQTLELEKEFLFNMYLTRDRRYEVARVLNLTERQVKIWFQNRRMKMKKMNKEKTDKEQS
Assay [17] concerns the target HOXB9 (Homo sapiens, UniProt P17482 171-250).
For assay [18], the target named is HOXC9 (Homo sapiens, UniProt P31274 178-260, R193K).
HOXC9 (Homo sapiens, UniProt P31274 178-260, R193K), sequence (P31274 178-260 R193K): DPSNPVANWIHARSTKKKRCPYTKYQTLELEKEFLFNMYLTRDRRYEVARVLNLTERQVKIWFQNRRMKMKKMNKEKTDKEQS

HOXA2 (Homo sapiens, UniProt O43364 129-215), sequence (O43364 129-215): as the sequence (O43364 129-215 Y150S) above, with S22Y counted along it
HOXB9 (Homo sapiens, UniProt P17482 171-250, T197M), sequence (P17482 171-250 T197M): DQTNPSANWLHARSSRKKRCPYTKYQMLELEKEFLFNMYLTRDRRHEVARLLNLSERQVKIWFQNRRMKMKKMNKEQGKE
HOXB9 (Homo sapiens, UniProt P17482 171-250), sequence (P17482 171-250): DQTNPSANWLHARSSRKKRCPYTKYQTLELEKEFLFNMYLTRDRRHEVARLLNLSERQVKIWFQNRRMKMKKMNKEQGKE
HOXC9 (Homo sapiens, UniProt P31274 178-260, R222W), sequence (P31274 178-260 R222W): as the sequence (P31274 178-260 R193K) above, with K16R, R45W counted along it

As to CCAATTAA, the binding signal in [1] is 10 upbm affinity estimate (log intensity, higher = more binding, comparable within an allelic series); in assay [2], 12.9 upbm affinity estimate (log intensity, higher = more binding, comparable within an allelic series); in [3] it was 11.8 upbm affinity estimate (log intensity, higher = more binding, comparable within an allelic series); in [4], 11.8 upbm affinity estimate (log intensity, higher = more binding, comparable within an allelic series); in [5], 12.3 upbm affinity estimate (log intensity, higher = more binding, comparable within an allelic series); in assay [6], 12.4 upbm affinity estimate (log intensity, higher = more binding, comparable within an allelic series). The binding signal in assay [7] was 10.6 upbm affinity estimate (log intensity, higher = more binding, comparable within an allelic series); in assay [8], 11.9 upbm affinity estimate (log intensity, higher = more binding, comparable within an allelic series); in assay [9], 11.1 upbm affinity estimate (log intensity, higher = more binding, comparable within an allelic series); in assay [10] it was 13 upbm affinity estimate (log intensity, higher = more binding, comparable within an allelic series); in [11] it was 11.4 upbm affinity estimate (log intensity, higher = more binding, comparable within an allelic series); in [12], 11.1 upbm affinity estimate (log intensity, higher = more binding, comparable within an allelic series). Besides, the binding signal in assay [13] is 11 upbm affinity estimate (log intensity, higher = more binding, comparable within an allelic series); in assay [14], 10.8 upbm affinity estimate (log intensity, higher = more binding, comparable within an allelic series); in assay [15], 12.2 upbm affinity estimate (log intensity, higher = more binding, comparable within an allelic series).
Consider CCTAATTA, for which the binding signal in assay [2] is 13 upbm affinity estimate (log intensity, higher = more binding, comparable within an allelic series); in [3], 12.1 upbm affinity estimate (log intensity, higher = more binding, comparable within an allelic series); in assay [4] it was 12.4 upbm affinity estimate (log intensity, higher = more binding, comparable within an allelic series); in assay [5], 12.6 upbm affinity estimate (log intensity, higher = more binding, comparable within an allelic series); in [6] it was 12.5 upbm affinity estimate (log intensity, higher = more binding, comparable within an allelic series); in [7], 10.8 upbm affinity estimate (log intensity, higher = more binding, comparable within an allelic series). Further, the binding signal was 11.8 upbm affinity estimate (log intensity, higher = more binding, comparable within an allelic series) in [8]; 11.3 upbm affinity estimate (log intensity, higher = more binding, comparable within an allelic series) in assay [9]; 13.8 upbm affinity estimate (log intensity, higher = more binding, comparable within an allelic series) in assay [10]; 11.2 upbm affinity estimate (log intensity, higher = more binding, comparable within an allelic series) in assay [13]; 10.8 upbm affinity estimate (log intensity, higher = more binding, comparable within an allelic series) in [14]; 13.2 upbm affinity estimate (log intensity, higher = more binding, comparable within an allelic series) in assay [15].
As to AGCAATTA, the binding signal in [1] is 9.96 upbm affinity estimate (log intensity, higher = more binding, comparable within an allelic series); in [2], 12.4 upbm affinity estimate (log intensity, higher = more binding, comparable within an allelic series); in assay [4], 11.8 upbm affinity estimate (log intensity, higher = more binding, comparable within an allelic series); in assay [8] it was 11.8 upbm affinity estimate (log intensity, higher = more binding, comparable within an allelic series); in assay [10], 12.9 upbm affinity estimate (log intensity, higher = more binding, comparable within an allelic series); in [14] it was 10.8 upbm affinity estimate (log intensity, higher = more binding, comparable within an allelic series). In addition, the binding signal in [15] was 12.5 upbm affinity estimate (log intensity, higher = more binding, comparable within an allelic series).
With CTAATTGA, the binding signal in assay [2] was 12.8 upbm affinity estimate (log intensity, higher = more binding, comparable within an allelic series); in assay [3], 11.5 upbm affinity estimate (log intensity, higher = more binding, comparable within an allelic series); in assay [4] it was 11.7 upbm affinity estimate (log intensity, higher = more binding, comparable within an allelic series); in assay [5], 12.2 upbm affinity estimate (log intensity, higher = more binding, comparable within an allelic series); in [6] it was 11.8 upbm affinity estimate (log intensity, higher = more binding, comparable within an allelic series); in assay [7] it was 10.4 upbm affinity estimate (log intensity, higher = more binding, comparable within an allelic series). Besides, the binding signal in assay [9] is 10.8 upbm affinity estimate (log intensity, higher = more binding, comparable within an allelic series); in assay [10], 13.5 upbm affinity estimate (log intensity, higher = more binding, comparable within an allelic series); in assay [13] it was 10.7 upbm affinity estimate (log intensity, higher = more binding, comparable within an allelic series); in [14], 10.6 upbm affinity estimate (log intensity, higher = more binding, comparable within an allelic series); in assay [15], 12.6 upbm affinity estimate (log intensity, higher = more binding, comparable within an allelic series).
Turning to ATAATTGA, the binding signal in [1] was 9.97 upbm affinity estimate (log intensity, higher = more binding, comparable within an allelic series); in [6], 11.9 upbm affinity estimate (log intensity, higher = more binding, comparable within an allelic series); in assay [9] it was 11 upbm affinity estimate (log intensity, higher = more binding, comparable within an allelic series).
Turning to AATTAATC, the binding signal in assay [1] was 10 upbm affinity estimate (log intensity, higher = more binding, comparable within an allelic series); in assay [2], 12.3 upbm affinity estimate (log intensity, higher = more binding, comparable within an allelic series); in [3] it was 11.9 upbm affinity estimate (log intensity, higher = more binding, comparable within an allelic series); in assay [4], 11.5 upbm affinity estimate (log intensity, higher = more binding, comparable within an allelic series); in assay [5], 12.4 upbm affinity estimate (log intensity, higher = more binding, comparable within an allelic series); in [6] it was 12.2 upbm affinity estimate (log intensity, higher = more binding, comparable within an allelic series). In addition, the binding signal in assay [7] is 10.7 upbm affinity estimate (log intensity, higher = more binding, comparable within an allelic series); in [9], 11.2 upbm affinity estimate (log intensity, higher = more binding, comparable within an allelic series); in assay [13], 11 upbm affinity estimate (log intensity, higher = more binding, comparable within an allelic series).
Take CAATTAAG: the binding signal in assay [2] was 12.5 upbm affinity estimate (log intensity, higher = more binding, comparable within an allelic series); in [4], 11.6 upbm affinity estimate (log intensity, higher = more binding, comparable within an allelic series); in assay [6], 11.9 upbm affinity estimate (log intensity, higher = more binding, comparable within an allelic series); in assay [10], 13 upbm affinity estimate (log intensity, higher = more binding, comparable within an allelic series); in assay [14] it was 10.7 upbm affinity estimate (log intensity, higher = more binding, comparable within an allelic series); in assay [15], 12.2 upbm affinity estimate (log intensity, higher = more binding, comparable within an allelic series).
Turning to ATCAATTA, the binding signal is 10.1 upbm affinity estimate (log intensity, higher = more binding, comparable within an allelic series) in [1]; 12.5 upbm affinity estimate (log intensity, higher = more binding, comparable within an allelic series) in [16]; 12.7 upbm affinity estimate (log intensity, higher = more binding, comparable within an allelic series) in assay [2]; 11.8 upbm affinity estimate (log intensity, higher = more binding, comparable within an allelic series) in [3]; 11.8 upbm affinity estimate (log intensity, higher = more binding, comparable within an allelic series) in [4]; 12.4 upbm affinity estimate (log intensity, higher = more binding, comparable within an allelic series) in [5]. The binding signal is 11.7 upbm affinity estimate (log intensity, higher = more binding, comparable within an allelic series) in [17]; 12.2 upbm affinity estimate (log intensity, higher = more binding, comparable within an allelic series) in assay [6]; 12.6 upbm affinity estimate (log intensity, higher = more binding, comparable within an allelic series) in assay [18]; 10.7 upbm affinity estimate (log intensity, higher = more binding, comparable within an allelic series) in assay [7]; 11.9 upbm affinity estimate (log intensity, higher = more binding, comparable within an allelic series) in assay [8]; 11.2 upbm affinity estimate (log intensity, higher = more binding, comparable within an allelic series) in [9]. Also, the binding signal in assay [10] was 13.3 upbm affinity estimate (log intensity, higher = more binding, comparable within an allelic series); in [11], 11.5 upbm affinity estimate (log intensity, higher = more binding, comparable within an allelic series); in [12], 11.1 upbm affinity estimate (log intensity, higher = more binding, comparable within an allelic series); in assay [13], 11 upbm affinity estimate (log intensity, higher = more binding, comparable within an allelic series); in assay [14], 10.9 upbm affinity estimate (log intensity, higher = more binding, comparable within an allelic series); in assay [15], 12.7 upbm affinity estimate (log intensity, higher = more binding, comparable within an allelic series).
With ATAATTAG, the binding signal in assay [1] is 10.2 upbm affinity estimate (log intensity, higher = more binding, comparable within an allelic series); in assay [2], 12.9 upbm affinity estimate (log intensity, higher = more binding, comparable within an allelic series); in assay [3] it was 12 upbm affinity estimate (log intensity, higher = more binding, comparable within an allelic series); in [4] it was 12.3 upbm affinity estimate (log intensity, higher = more binding, comparable within an allelic series); in [5] it was 12.7 upbm affinity estimate (log intensity, higher = more binding, comparable within an allelic series); in assay [6], 12.6 upbm affinity estimate (log intensity, higher = more binding, comparable within an allelic series). For the same sequence, the binding signal was 10.8 upbm affinity estimate (log intensity, higher = more binding, comparable within an allelic series) in assay [7]; 11.8 upbm affinity estimate (log intensity, higher = more binding, comparable within an allelic series) in [8]; 11.3 upbm affinity estimate (log intensity, higher = more binding, comparable within an allelic series) in assay [9]; 13.8 upbm affinity estimate (log intensity, higher = more binding, comparable within an allelic series) in assay [10]; 11.3 upbm affinity estimate (log intensity, higher = more binding, comparable within an allelic series) in assay [13]; 11 upbm affinity estimate (log intensity, higher = more binding, comparable within an allelic series) in assay [14]. Moreover, the binding signal in assay [15] is 13.1 upbm affinity estimate (log intensity, higher = more binding, comparable within an allelic series).
With AATTAGTG, the binding signal in assay [2] is 12.3 upbm affinity estimate (log intensity, higher = more binding, comparable within an allelic series); in assay [3] it was 11.8 upbm affinity estimate (log intensity, higher = more binding, comparable within an allelic series); in assay [4] it was 11.7 upbm affinity estimate (log intensity, higher = more binding, comparable within an allelic series); in [5], 12.4 upbm affinity estimate (log intensity, higher = more binding, comparable within an allelic series); in assay [6] it was 12.3 upbm affinity estimate (log intensity, higher = more binding, comparable within an allelic series); in assay [7], 10.6 upbm affinity estimate (log intensity, higher = more binding, comparable within an allelic series). Besides, the binding signal was 11.1 upbm affinity estimate (log intensity, higher = more binding, comparable within an allelic series) in assay [9]; 12.8 upbm affinity estimate (log intensity, higher = more binding, comparable within an allelic series) in assay [10]; 11.1 upbm affinity estimate (log intensity, higher = more binding, comparable within an allelic series) in [13]; 10.8 upbm affinity estimate (log intensity, higher = more binding, comparable within an allelic series) in assay [14]; 12.2 upbm affinity estimate (log intensity, higher = more binding, comparable within an allelic series) in [15].
CCTTCGAG: the binding signal in assay [1] is 8.5 upbm affinity estimate (log intensity, higher = more binding, comparable within an allelic series); in assay [17], 8.46 upbm affinity estimate (log intensity, higher = more binding, comparable within an allelic series); in assay [11], 8.5 upbm affinity estimate (log intensity, higher = more binding, comparable within an allelic series).
For the sequence CAATTATA, the binding signal was 10.1 upbm affinity estimate (log intensity, higher = more binding, comparable within an allelic series) in assay [1] and 12.5 upbm affinity estimate (log intensity, higher = more binding, comparable within an allelic series) in assay [16].
